Data taken from PubChem BioAssay AID1159580 (chemical genetic matrix, 2015).
Where “and” joins values, the source holds several entries; their conditions need not be identical. Identical values can stand only once. The campaign covered roughly 5,500 compounds. About 2,000 (36%) were called active. Inconclusive results (about 18%) are left out. Rule as the data show it: active = normalized growth mostly below about 0.91 (no sharp cut-off); inconclusive = no clear call, values can overlap the other calls; inactive = mostly above about 0.92. This is one part of the list.

Test: chemical genetic growth profiling, strain panel (AID 1159580);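 also: tested at 20 µM; growth read once vehicle control cultures reached saturation at 30 °C; 1 = growth at the plate median or of vehicle wells; lower values mean less growth of the strain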
Conditions: S. cerevisiae deletion strains, growth OD

Measured: normalized growth

O=c1c(-c2ccc(O)cc2)coc2cc(O)cc(O)c12
inactive: locus YAL013W, strain DEP1, active compounds read low 1.03 | locus YAL021C, strain ccr4, active compounds read low 1.01 | locus YAL026C, strain drs2, active compounds read low 1.02 | locus YAL030W, strain snc1, active compounds read low 1.01 | locus YAL040C, strain CLN3, active compounds read low 0.968 | locus YBL061C, strain skt5, active compounds read low 1.01 | locus YBR009C, strain hhf1, active compounds read low 1.01 | locus YBR021W, strain FUR4, active compounds read low 1 | locus YBR023C, strain chs3, active compounds read low 1.01 | locus YBR171W, strain sec66, active compounds read low 1.01 | locus YBR229C, strain ROT2, active compounds read low 1.02 | locus YBR231C, strain swc5, active compounds read low 1.01 | locus YBR279W, strain paf1, active compounds read low 1 | locus YCL011C, strain gbp2, active compounds read low 1.01 | locus YCL016C, strain dcc1, active compounds read low 1.01 | locus YCL029C, strain bik1, active compounds read low 1.03 | locus YCL061C, strain MRC1 (second series), active compounds read low 1 | locus YCL061C, strain MRC1, active compounds read low 1 | locus YCL069W, strain vba3, active compounds read low 1.02 | locus YCR088W, strain abp1, active compounds read low 1.02 | locus YDL005C, strain med2, active compounds read low 1 | locus YDL035C, strain GPR1, active compounds read low 1.07 | locus YDL040C, strain nat1, active compounds read low 1.01 | locus YDL074C, strain BRE1, active compounds read low 1.14 | locus YDL101C, strain DUN1, active compounds read low 1.03 | locus YDL185W, strain tfp1, active compounds read low 1.02 | locus YDL192W, strain arf1, active compounds read low 1.04 | locus YDR001C, strain nth1, active compounds read low 1.01 | locus YDR069C, strain doa4, active compounds read low 1.01 | locus YDR101C, strain arx1, active compounds read low 1 | locus YDR137W, strain rgp1, active compounds read low 0.983 | locus YDR150W, strain NUM1, active compounds read low 0.996 | locus YDR159W, strain sac3, active compounds read low 1.02 | locus YDR162C, strain NBP2, active compounds read low 1.04 | locus YDR195W, strain ref2 1.03 | locus YDR297W, strain sur2, active compounds read low 1.01 | locus YDR318W, strain mcm21, active compounds read low 1.02 | locus YDR334W, strain swr1, active compounds read low 0.989 | locus YDR335W, strain msn5, active compounds read low 1.02 | locus YDR363W, strain ESC2, active compounds read low 0.994 | locus YDR388W, active compounds read low 1.03 | locus YDR392W, strain spt3, active compounds read low 0.989 | locus YDR502C, strain sam2, active compounds read low 1.02 | locus YEL003W, strain gim4, active compounds read low 1.01 | locus YEL037C, strain rad23, active compounds read low 1.01 | locus YEL061C, strain CIN8 (second series), active compounds read low 1.01 | locus YER002W, strain NOP16, active compounds read low 0.996 | locus YER015W, strain faa2, active compounds read low 1.01 | locus YER016W, strain bim1, active compounds read low 1.01 | locus YER110C, active compounds read low 1.04 | locus YER111C, strain swi4, active compounds read low 1.03 | locus YER155C, strain BEM2 (second series), active compounds read low 1.02 | locus YER155C, strain BEM2, active compounds read low 1.03 | locus YER167W, strain BCK2, active compounds read low 1.03 | locus YFR010W, strain ubp6, active compounds read low 0.995 | locus YGL078C, strain dbp3, active compounds read low 1.03 | locus YGL086W, strain mad1, active compounds read low 1.01 | locus YGL167C, strain pmr1, active compounds read low 1.01 | locus YGL173C, strain kem1, active compounds read low 1.01 | locus YGL227W, strain vid30, active compounds read low 1.01 | locus YGL240W, strain doc1, active compounds read low 1.01 | locus YGL248W, strain PDE1, active compounds read low 1.07 | locus YGL253W, strain hxk2, active compounds read low 1 | locus YGR078C, strain PAC10, active compounds read low 1.06 | locus YGR135W, strain pre9, active compounds read low 1.05 | locus YGR252W, strain gcn5, active compounds read low 0.958 | locus YHR013C, strain ard1, active compounds read low 1.03 | locus YHR027C, strain rpn1, active compounds read low 1.01 | locus YHR030C, strain SLT2, active compounds read low 0.984 and 1.04 | locus YHR079C, strain IRE1 (second series), active compounds read low 1.02 | locus YHR079C, strain IRE1, active compounds read low 1.01 | locus YHR094C, strain hxt1, active compounds read low 1.04 | locus YHR129C, strain ARP1, active compounds read low 1.05 | locus YHR142W, strain chs7, active compounds read low 0.991 | locus YHR200W, strain rpn10, active compounds read low 1.02 | locus YIL066C, strain RNR3, active compounds read low 1.05 | locus YIL073C, strain SPO22, active compounds read low 1.13 | locus YIL125W, strain kgd1, active compounds read low 1.03 | locus YIR030C, strain dcg1, active compounds read low 1.03 | locus YJL092W, strain hpr5, active compounds read low 1.01 | locus YJL095W, strain BCK1 (second series), active compounds read low 1.01 | locus YJL095W, strain BCK1, active compounds read low 1.11 and 1.05 | locus YJL115W, strain asf1, active compounds read low 0.999 | locus YJL129C, strain trk1, active compounds read low 0.997 | locus YJL134W, strain LCB3, active compounds read low 1.03 | locus YJL154C, strain vps35, active compounds read low 1 | locus YJL164C, strain tpk1, active compounds read low 0.95 | locus YJL166W, strain qcr8, active compounds read low 1 | locus YJL168C, strain set2, active compounds read low 1.03 | locus YJL187C, strain SWE1 (second series), active compounds read low 1.05 | locus YJL187C, strain SWE1, active compounds read low 1 | locus YJR066W, strain TOR1, active compounds read low 0.999 | locus YKL009W, strain mrt4, active compounds read low 1.04 | locus YKL068W, active compounds read low 1 | locus YKL085W, strain MDH1 (second series), active compounds read low 1.02 | locus YKL085W, strain MDH1, active compounds read low 1.02 | locus YKL160W, strain elf1, active compounds read low 1 | locus YKL190W, strain CNB1, active compounds read low 1.02 | locus YKR001C, strain vps1, active compounds read low 1.03 | locus YKR026C, strain gcn3, active compounds read low 1.02 | locus YKR091W, strain srl3, active compounds read low 1.01 | locus YLL001W, strain dnm1, active compounds read low 1.02 | locus YLL026W, active compounds read low 1.02 | locus YLL041C, strain sdh2, active compounds read low 1 | locus YLR027C, strain aat2, active compounds read low 1.01 | locus YLR039C, strain RIC1, active compounds read low 1.21 | locus YLR058C, strain SHM2, active compounds read low 1.05 | locus YLR102C, strain apc9, active compounds read low 1.03 | locus YLR113W, strain HOG1, active compounds read low 1.07 | locus YLR221C, strain rsa3, active compounds read low 1 | locus YLR258W, strain gsy2, active compounds read low 1.01 | locus YLR262C, strain YPT6 (second series), active compounds read low 1.01 | locus YLR268W, strain sec22, active compounds read low 1.03 | locus YLR320W, strain mms22, active compounds read low 1 | locus YLR342W, strain FKS1, active compounds read low 1.01 | locus YLR357W, strain rsc2, active compounds read low 0.987 | locus YLR370C, strain arc18, active compounds read low 1.01 | locus YLR371W, strain rom2, active compounds read low 1.06 | locus YLR384C, strain iki3, active compounds read low 1.02 | locus YLR418C, strain cdc73, active compounds read low 1.05 | locus YML016C, strain PPZ1, active compounds read low 1.03 | locus YML032C, strain rad52, active compounds read low 1.02 | locus YML120C, strain ndi1, active compounds read low 1.02 | locus YML124C, strain tub3, active compounds read low 1.02 | locus YMR058W, strain fet3, active compounds read low 1.01 | locus YMR078C, strain ctf18, active compounds read low 1.03 | locus YMR125W, strain sto1, active compounds read low 1.01 | locus YMR129W, active compounds read low 1.01 | locus YMR205C, strain PFK2, active compounds read low 1.02 | locus YMR223W, strain ubp8, active compounds read low 1.03 | locus YMR231W, strain pep5, active compounds read low 1 | locus YMR263W, strain SAP30, active compounds read low 1.03 | locus YMR307W, strain GAS1, active compounds read low 1.17 and 0.992 | locus YNL067W, strain RPL9B, active compounds read low 1.03 | locus YNL071W, strain lat1, active compounds read low 1.02 | locus YNL128W, strain TEP1, active compounds read low 1.06 | locus YNL175C, strain NOP13, active compounds read low 1.01 | locus YNL183C, strain NPR1, active compounds read low 0.993 | locus YNL197C, strain WHI3, active compounds read low 1.01 | locus YNL209W, strain ssb2, active compounds read low 0.996 | locus YNL224C, strain SQS1, active compounds read low 1 | locus YNL233W, strain BNI4, active compounds read low 1.08 | locus YNL248C, strain rpa49, active compounds read low 0.999 | locus YNL250W, strain rad50, active compounds read low 1.04 | locus YNL271C, strain bni1, active compounds read low 1.02 | locus YNL298W, strain CLA4, active compounds read low 1.04 | locus YNL307C, strain MCK1, active compounds read low 1.06 | locus YNL322C, strain KRE1 (second series), active compounds read low 1.01 | locus YNL322C, strain KRE1, active compounds read low 0.996 | locus YNR049C, strain mso1, active compounds read low 1.01 | locus YNR052C, strain pop2, active compounds read low 1.05 | locus YOL006C, strain TOP1, active compounds read low 1.26 | locus YOL012C, strain htz1 0.919 | locus YOL147C, strain pex11, active compounds read low 1.01 | locus YOR001W, strain rrp6, active compounds read low 1.01 | locus YOR061W, strain CKA2, active compounds read low 1.04 | locus YOR069W, strain VPS5, active compounds read low 1.03 | locus YOR070C, strain gyp1, active compounds read low 1 | locus YOR080W, strain dia2, active compounds read low 1.01 | locus YOR083W, strain WHI5 (second series), active compounds read low 1.03 | locus YOR083W, strain WHI5, active compounds read low 0.997 | locus YOR106W, strain vam3, active compounds read low 0.977 | locus YOR136W, strain idh2, active compounds read low 1.03 | locus YOR144C, strain elg1, active compounds read low 1.02 | locus YOR184W, strain ser1, active compounds read low 1 | locus YOR231W, strain MKK1, active compounds read low 1.04 | locus YOR265W, strain rbl2, active compounds read low 1.01 | locus YOR270C, strain vph1, active compounds read low 0.982 | locus YOR290C, strain snf2, active compounds read low 0.989 | locus YOR316C, strain cot1, active compounds read low 1.02 | locus YPL051W, strain arl3, active compounds read low 0.989 | locus YPL055C, strain LGE1, active compounds read low 1.08 and 1.02 | locus YPL078C, strain atp4, active compounds read low 1.01 | locus YPL106C, strain sse1, active compounds read low 1.02 | locus YPL240C, strain hsp82, active compounds read low 0.992 | locus YPL241C, strain CIN2, active compounds read low 1 | locus YPL256C, strain CLN2, active compounds read low 1.05 | locus YPR119W, strain clb2, active compounds read low 1.03 | locus YPR141C, strain kar3, active compounds read low 1.02 | locus YPR163C, strain tif3, active compounds read low 1.04 | locus YPR167C, strain met16, active compounds read low 1.03 | strain wtn01, active compounds read low 1.02
